Assay results from PubChem BioAssay AID463173 (ICCB-Longwood Screening Facility, Harvard Medical School, 2010).
Hit rate of the full screen: of about 52,000 compounds, about 4,300 (8.3%) were called active. No stated cut-off is given here; in the data, active means survival mostly below about 52% (no sharp cut-off); inactive means mostly above about 56%. The full list was thinned out, with actives kept by preference.

tested on: DeltatarO mutant; assay: S. aureus survival, RN4220 and DeltatarO strains – OD600, teichoic acid synthesis inhibitors, primary screen (AID 463173); conditions: S. aureus RN4220 wild type/DeltatarO growth, OD600, 18 h, stronger effect = lower value, concentration not given here

SMILES	survival
COc1cc(C(c2c(O)c3ccccc3oc2=O)c2c(C)n(C)n(-c3ccccc3)c2=O)ccc1O (stereo unspecified)	53% (inactive)
Cc1cccc(NC(=O)Cn2cc(C(=O)c3ccccc3)c3ccccc32)c1	130% (inactive)
COC1=CC23CCN(C)C(Cc4ccc(OC)c(O)c42)C3=CC1=O (stereo unspecified)	84% (inactive)
O=C1CC(=O)N(C2CCCCC2)C(=O)N1	77% (inactive)
Cc1c(C(c2ccc(F)cc2)c2c(O)c3ccccc3oc2=O)c(=O)n(-c2ccccc2)n1C (stereo unspecified)	89% (inactive)
CC1=CC(=O)C2=C(C)CC(O)C3C(C)C(=O)OC3C12 (stereo unspecified)	100% (inactive)
O=C1/C(=C\c2cc3c(cc2Cl)OCO3)N2CCC1CC2	87% (inactive)
Cc1cccc(-n2c(CC3C(=O)Nc4ccc(C)cc43)nc3ccccc3c2=O)c1 (stereo unspecified)	34% (active)
O=c1c2ccccc2nc(/C=C/c2ccccc2F)n1-c1cccc(O)c1	2% (active)
O=C(Nc1ccc(F)c([N+](=O)[O-])c1)c1cccn(Cc2ccccc2)c1=O	115% (inactive)
N#Cc1cccc(NC(=O)CSc2nc3c(cc2C#N)N2CCC3CC2)c1	88% (inactive)
Cc1ccc(NC(=O)N(Cc2ccc3c(c2)OCO3)C2CCN(Cc3ccccc3)CC2)cc1C	17% (active)
N#Cc1cc2c(nc1SCC(=O)Nc1ccc(C(F)(F)F)cc1)C1CCN2CC1	8% (active)
Cc1ccccc1-n1c(/C=C/c2ccccc2F)nc2ccccc2c1=O	5% (active)
N#CC(C#N)=Cc1ccc(Sc2ccccc2)o1	72% (inactive)
Cc1ccc(-n2c(/C=C/c3ccccc3)nc3ccccc3c2=O)cc1C	78% (inactive)
COc1ccc(-n2c(/C=C\c3ccccc3F)nc3ccccc3c2=O)cc1OC	89% (inactive)
COc1ccccc1-n1c(/C=C/c2ccccc2)nc2ccccc2c1=O	67% (inactive)
O=C(Nc1ccc(Cl)cc1C(=O)c1ccccc1)c1cc(Cl)cc(Cl)c1	150% (inactive)
CC(C)NCc1ccc2c(c1)OCO2	76% (inactive)
O=C(COc1ccccc1Cl)N1CCN(CCc2ccncc2)CC1	95% (inactive)

SMILES	survival
Cc1ccc(OCC(=O)N2CCN(CCc3ccncc3)CC2)cc1C	53% (inactive)
CCCCn1c(=O)c(C(=O)NC)c(O)c2ccccc21	99% (inactive)
CCC(C)c1c(O)[nH]c(=S)[nH]c1=O (stereo unspecified)	82% (inactive)
O=C(COc1cc(Cl)ccc1Cl)Nc1ccc(Cl)cc1C(=O)c1ccccc1	69% (inactive)
Cc1oc(-c2ccc(Cl)cc2)nc1CN1C(=O)CN=C(c2ccccc2)c2ccccc21	49% (inactive)
CC(C)n1cc(C(=O)N(C2CC2)C(C(=O)NC2CCCC2)c2ccccc2)cn1 (stereo unspecified)	101% (inactive)
CCCC12CN3CC(C)(CN(C1)C3c1c(C)[nH]c(=O)[nH]c1=O)C2=O (stereo unspecified)	81% (inactive)
COc1ccc(OC)c(NC(=O)Cn2cc(C(=O)c3ccccc3F)c3ccccc32)c1	70% (active)
COC(=O)c1ccccc1NC(=O)c1cccn(Cc2cccc(Cl)c2)c1=O	73% (inactive)
CCC(C)N1CCN(Cc2cc(OC)c(OC)cc2OC)CC1 (stereo unspecified)	108% (inactive)
N#Cc1cc2c(nc1SCC(=O)Nc1ccc(Cl)c(C(F)(F)F)c1)C1CCN2CC1	-1% (active)
CCN1CCN(Cc2nnnn2C(C)(C)C)CC1	100% (inactive)
COc1ccc(NC(=O)CCc2nc(C3=CCN(Cc4cccc(C)c4)CC3)no2)c(OC)c1	91% (inactive)
O=C(Nc1ccc(Cl)cc1C(=O)c1ccccc1)c1ccccc1Br	24% (active)
COc1ccc(-c2nc(CN3C(=O)CN=C(c4ccccc4)c4ccccc43)c(C)o2)cc1OC	97% (inactive)
COc1ccc(C(C(=O)NC2CCCCC2)N(CCN2CCOCC2)C(=O)Cc2c[nH]c3ccccc23)cc1OC (stereo unspecified)	59% (inactive)
CC(C)C(=O)N1N=C(c2cccnc2)CC1(O)C(F)(F)F (stereo unspecified)	66% (inactive)
CC(=O)c1ccc(NC(=O)c2sc3nc4c(cc3c2N)N2CCC4CC2)cc1	98% (inactive)
c1cc(CN2CCNCC2)ccn1	105% (inactive)
COc1ccc(C(c2c(O)c3ccccc3oc2=O)c2c(C)n(C)n(-c3ccccc3)c2=O)cc1 (stereo unspecified)	57% (inactive)
Cc1cccc(Cn2cccc(C(=O)Nc3nc4ccccc4s3)c2=O)c1	122% (inactive)

SMILES	survival
CCOc1ccc(CN(CCc2ccc3c(c2)OCO3)Cc2cccc(OC)c2)cc1	44% (inactive)
CC(C)c1ccc(OCC(=O)N2CCN(CCc3ccncc3)CC2)cc1	44% (active)
CCOC(=O)C1=C(C)OC(N)=C(C#N)C12C(=O)N1c3c(cccc32)C(C)CC1(C)C (stereo unspecified)	51% (inactive)
COc1ccc(-n2c(/C=C\c3ccccc3F)nc3ccccc3c2=O)c(OC)c1	89% (inactive)
Cc1ccccc1-n1c(/C=C/c2c(C)[nH]c3ccccc23)nc2ccccc2c1=O	18% (active)
Cc1ccc(C(C)(C)C)c(OCC(=O)Nc2ccc(Cl)cc2C(=O)c2ccccc2)c1	66% (inactive)
Cc1cc(C)cc(-n2c(/C=C/c3cccc(F)c3)nc3ccccc3c2=O)c1	83% (inactive)
CCc1ccc(OCC(=O)N2CCN(CCc3ccncc3)CC2)cc1	98% (inactive)
O=c1cccc2n1CC1CC2CN(c2nc(Cl)nc(Cl)n2)C1 (stereo unspecified)	80% (inactive)
N#Cc1cc2c(nc1SCC(=O)Nc1ccc(F)c(Cl)c1)C1CCN2CC1	-2% (active)
Cc1cccc(-n2c(/C=C\c3cccc(Br)c3)nc3ccccc3c2=O)c1	113% (inactive)
CCc1ccc(NC(=O)c2cccn(Cc3cccc([N+](=O)[O-])c3)c2=O)cc1	89% (inactive)
C=CCN1C(=O)CN=C(c2cccs2)c2c1sc1c2CCC1	92% (inactive)
Nc1c(C(=O)Nc2ccc(Br)cc2F)sc2nc3c(cc12)N1CCC3CC1	132% (inactive)
Nc1c(C(=O)Nc2ccc(OC(F)(F)F)cc2)sc2nc3c(cc12)N1CCC3CC1	99% (inactive)
Cc1cccc(CSc2nc3c(cc2C#N)CN(C)CC3)c1	101% (inactive)
Cc1ccc(NC(=O)CN2C(=O)CN=C(c3ccccc3)c3ccccc32)cc1Cl	122% (inactive)
COc1cccc(NC(=O)Cn2cc(C(=O)c3ccccc3)c3ccccc32)c1	47% (inactive)
O=C(Cn1cc(C(=O)c2ccccc2)c2ccccc21)Nc1ccc(Br)cc1	48% (inactive)
